# Laboratory results taken from PubChem BioAssay.
# Activity calls are given as the source filed them. Rule as the data show it, unless noted: active = inhibition above about 80%; inactive = the rest.
# What was measured:
# [1] = LFS_MB_P medulloblastoma growth inhibition, cell-based, chromothripsis tumors, cisplatin or BGB combos (AID 1671449); conditions: LFS_MB_P medulloblastoma cells;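 also: cells exposed for 96 hours; 0% = vehicle DMSO and 100% = killing by high DMSO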
# [2] = HDN33 neuroblastoma growth inhibition, cell-based, chromothripsis tumors, cisplatin or BGB combos (AID 1671450); conditions: HDN33 neuroblastoma cells, stronger effect = higher value;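 also: cells exposed to compound for four days; 0% = vehicle DMSO and 100% = cell killing by high DMSO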
# [3] = ICB984 medulloblastoma cell growth inhibition, synergistic combos for chromothripsis tumors, cisplatin or BGB combos (AID 1671451; call rule not given here;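 also: cells exposed for 96 hours before readout; 0% = vehicle DMSO and 100% = killing by high DMSO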); conditions: ICB984 medulloblastoma cells, drug combinations, stronger effect = higher value
# [4] = LFS_MB_1R medulloblastoma cell growth inhibition, synergistic combos for chromothripsis tumors, cisplatin or BGB combos (AID 1671452); conditions: LFS_MB_1R medulloblastoma cells, stronger effect = higher value;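 also: cells exposed for 96 hours before readout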
# [5] = HTB85 osteosarcoma cell growth inhibition, synergistic combos for chromothripsis tumors, BGB or cisplatin IC20 combos (AID 1671453); conditions: HTB85 osteosarcoma cells, drug combinations, stronger effect = higher value;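 also: cells exposed for 96 hours before readout; 0% = vehicle DMSO and 100% = high DMSO killing control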
# [6] = CRL2098 osteosarcoma cell growth inhibition, synergistic combos for chromothripsis tumors, BGB or cisplatin IC20 combos (AID 1671454); conditions: CRL2098 osteosarcoma cells, drug combinations, stronger effect = higher value;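 also: cells exposed for 96 h before readout; 0% = vehicle DMSO and 100% = killing by high DMSO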
# [7] = HD-MB03 medulloblastoma cell growth inhibition, synergistic combos for chromothripsis tumors, BGB or cisplatin IC20 combos (AID 1671455; in the data active = inhibition above about 83%;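 also: 0% = vehicle DMSO and 100% = high DMSO as cytotoxic control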); conditions: HD-MB03 medulloblastoma cells, stronger effect = higher value
# [8] = UWB1.289 ovarian carcinoma cell growth inhibition, synergistic combos for chromothripsis tumors, BGB or cisplatin combos (AID 1671456); conditions: UWB1.289 ovarian carcinoma cells, stronger effect = higher value;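 also: cells exposed to compound for four days; 0% = vehicle DMSO and 100% = killing by high DMSO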
# [9] = LFS_MB_2R medulloblastoma cell growth inhibition, synergistic combos for chromothripsis tumors, cisplatin combos (AID 1671457); conditions: LFS_MB_2R medulloblastoma cells, stronger effect = higher value;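 also: cells exposed to compound for four days before readout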
# [10] = MDA-MB-436 breast carcinoma cell growth inhibition, synergistic combos for chromothripsis tumors, BGB or cisplatin combos (AID 1671458; call rule not given here;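 also: cells exposed for 96 hours; 0% = vehicle DMSO and 100% = killing by high DMSO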); conditions: MDA-MB-436 breast carcinoma growth inhibition, drug combinations, stronger effect = higher value
# [11] = UWB1.289_BRCA1 ovarian cancer growth, cell-based, BGB or cisplatin combinations (AID 1671459); conditions: UWB1.289 BRCA1 ovarian carcinoma, drug combinations, stronger effect = higher value
# [12] = human astrocyte viability loss, single and combined drugs, cytotoxicity control for chromothriptic childhood tumor combination screen, cell-based, BGB or cisplatin IC20 combos (AID 1671460); conditions: Human astrocytes, drug combinations, stronger effect = higher value;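 also: cells exposed to compounds for 96 hours before viability readout; 0% = vehicle and 100% = killing control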
# [13] = growth inhibition of BT084 medulloblastoma cells, cell-based, ICGC_MB145, cisplatin and BGB IC40 combos (AID 1671461); conditions: drug combinations, stronger effect = higher value;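 also: cells exposed to drugs for 96 hours; 0% = vehicle DMSO and 100% = high DMSO full killing control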
# [14] = growth inhibition of RCMB18 medulloblastoma cells, cell-based, cisplatin and BGB IC40 combos (AID 1671462); conditions: stronger effect = higher value;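 also: cells exposed to compound for four days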
# [15] = growth inhibition of CRL1545 osteosarcoma cells, cell-based, cisplatin and BGB IC20 combos (AID 1671464); conditions: stronger effect = higher value;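 also: cells exposed to compound for 96 hours before readout; 0% = vehicle DMSO and 100% = high DMSO killing control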
# [16] = viability rescue of complex I mutant cybrids, primary screen, cell-based, galactose medium, ATP luminescence (AID 1645843;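 active = z-score of at least 1.8 in each of two replicates, scored against plate mean and spread of sample wells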;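 also: positive z means more ATP and so rescue of galactose-driven cybrid death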); conditions: complex I mutant cybrid cells, 72 h, stronger effect = higher value
# [17] = measured here: combination with BGB IC40, at 0.05 µM
# [18] = measured here: with BGB IC20 combination, at 0.5 µM
# [19] = measured here: with cisplatin IC20 combination, at 0.5 µM
# [20] = measured here: combination with cisplatin, at 0.5 µM
# [21] = measured here: combination with cisplatin, at 5 µM
structure (smiles),measurement,setting,value
CC(=O)C1(O)Cc2c(O)c3c(c(O)c2C(OC2CC(N)C(O)C(C)O2)C1)C(=O)c1ccccc1C3=O (centres undefined),inhibition,"[1]; at 0.5 µM, stronger effect = higher value",-11.2% (inactive)
same,inhibition,"[1]; measured here: combination with BGB IC20, at 0.005 µM",-29.5%
same,inhibition,"[1]; measured here: combination with BGB IC40, at 0.005 µM",-38.8%
same,inhibition,[1]; [17],-19.5%
same,inhibition,"[1]; measured here: combination with cisplatin, at 0.5 µM, stronger effect = higher value",-31.3%
same,inhibition,"[1]; measured here: combination with cisplatin, at 5 µM, stronger effect = higher value",125%
same,inhibition,"[2]; BGB combo, at 5 µM",99.7%
same,inhibition,[2]; at 0.5 µM,98.4% (active)
same,inhibition,"[2]; cisplatin combo, at 5 µM",99.9%
same,inhibition,[2]; [18],97.4%
same,inhibition,[2]; [19],98.5%
same,inhibition,"[2]; single agent, at 5 µM",99.9%
same,inhibition,"[3]; BGB IC20 combo, at 0.005 µM",97.5%
same,inhibition,"[3]; BGB IC40 combo, at 0.005 µM",95.4%
same,inhibition,"[3]; BGB IC40 combo, at 0.05 µM",100%
same,inhibition,[3]; at 0.5 µM,-42.9% (inactive)
same,inhibition,"[3]; cisplatin combo, at 0.05 µM",100%
same,inhibition,"[3]; cisplatin combo, at 0.5 µM",-43%
same,inhibition,"[3]; cisplatin combo, at 5 µM",-1.78%
same,inhibition,"[3]; measured here: 5 uM single agent, at 5 µM",-14.9%
same,inhibition,[4]; at 0.5 µM,102% (active)
same,inhibition,[4]; [17],73.8%
same,inhibition,[4]; [20],103%
same,inhibition,[4]; [21],106%
same,inhibition,[5]; at 0.5 µM,99.6% (active)
same,inhibition,"[5]; measured here: with BGB IC20, at 0.5 µM",99.4%
same,inhibition,"[5]; measured here: with BGB IC20, at 5 µM",99.7%
same,inhibition,"[5]; measured here: with cisplatin IC20, at 0.5 µM",99.8%
same,inhibition,"[5]; measured here: with cisplatin IC20, at 5 µM",99.8%
same,inhibition,"[5]; single agent, at 5 µM",99.9%
same,inhibition,[6]; at 0.5 µM,98.6% (active)
same,inhibition,"[6]; measured here: combination with BGB at IC20, at 0.5 µM",98%
same,inhibition,"[6]; measured here: combination with cisplatin at IC20, at 0.5 µM",98.6%
same,inhibition,[7]; at 0.5 µM,94.5% (active)
same,inhibition,"[7]; measured here: combo with BGB at IC20, at 0.5 µM",89.5%
same,inhibition,"[7]; measured here: combo with cisplatin at IC20, at 0.5 µM",99.8%
same,inhibition,[8]; at 0.5 µM,83.1% (active)
same,inhibition,"[8]; measured here: inhibition with BGB combination, at 0.05 µM",40.5%
same,inhibition,"[8]; measured here: inhibition with cisplatin combination, at 0.05 µM",51.2%
same,inhibition,[9]; at 0.5 µM,75.6% (inactive)
same,inhibition,[9]; [20],88%
same,inhibition,[9]; [21],102%
same,inhibition,[10]; at 0.5 µM,76.4% (inactive)
same,inhibition,"[10]; measured here: BGB combination, at 0.5 µM",65.8%
same,inhibition,"[10]; measured here: BGB combination, at 5 µM",72.7%
same,inhibition,"[10]; measured here: cisplatin combination, at 0.5 µM",82.9%
same,inhibition,"[10]; measured here: cisplatin combination, at 5 µM",92.7%
same,inhibition,"[11]; BGB combination, concentration series, at 5 µM",101%
same,inhibition,[11]; at 0.5 µM,89% (active)
same,inhibition,"[11]; cisplatin combination, concentration series, at 5 µM",97.8%
same,inhibition,[12]; at 0.5 µM,89.9% (active)
same,inhibition,"[12]; measured here: combo with BGB IC20, at 0.5 µM",84%
same,inhibition,"[12]; measured here: combo with cisplatin IC20, at 0.5 µM",91.6%
same,inhibition,[13]; at 0.5 µM,13.8% (inactive)
same,inhibition,"[13]; cisplatin combination, at 0.5 µM",-40.7%
same,inhibition,"[13]; cisplatin combination, at 5 µM",77.4%
same,inhibition,"[13]; measured here: BGB IC40 combination 0.05 uM, at 0.05 µM",-4.42%
same,inhibition,"[13]; single agent, at 5 µM",81.6%
same,inhibition,[14]; at 0.5 µM,75.2% (inactive)
same,inhibition,"[14]; cisplatin combo, at 5 µM",89.9%
same,inhibition,"[14]; measured here: BGB IC40 combination, at 0.05 µM",34.7%
same,inhibition,[14]; [20],76.4%
same,inhibition,"[14]; single agent, at 5 µM",94.4%
same,inhibition,[15]; at 0.5 µM,99.1% (active)
same,inhibition,[15]; [18],98.7%
same,inhibition,[15]; [19],99.3%
same,inhibition,"[15]; single agent, at 0.05 µM",99.4%
same,inhibition,"[15]; single agent, at 5 µM",99.9%
COc1ccccc1N1CCN(C(=O)Nc2n[nH]c(Cc3ccccc3)n2)CC1,z-score,[16],-0.935 (inactive)
